Compound activity: PubChem BioAssay, National Center for Advancing Translational Sciences (NCATS)
This excerpt belongs to a sample that is enriched for hits.
ClpP mod: qHTS Assay for Activators of ClpP. purified B. subtilis ClpP, FRET peptide cleavage, 20 min. 1.9% of 340,000 active. Potency, µM (titrated, usually from 57.5 µM), inactives show at the top dose activity change, negative = active; active = well fitted falling curve with a large enough effect; inconclusive = small, poorly fitted or top-dose-only effect; inactive = no such curve, though single readings can be large or run the other way; also: potency is read from the fitted curve at half-maximal effect; the source files actives as falling curves though it sought activators and does not explain the sign; nearly all actives have a fitted effect of over 65% in size
Target sequence (P80244 whole entry, looked up): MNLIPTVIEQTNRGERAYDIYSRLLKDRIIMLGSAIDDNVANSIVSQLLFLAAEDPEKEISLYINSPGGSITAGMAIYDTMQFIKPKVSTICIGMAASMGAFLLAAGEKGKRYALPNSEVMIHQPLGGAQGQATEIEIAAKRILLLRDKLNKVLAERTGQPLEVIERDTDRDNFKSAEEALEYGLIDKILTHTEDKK
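ClpP 10 microg/mL final, pH 8 Tris/KCl buffer with BSA, glycerol, Tween-20; compound pinned in; FRET-FV substrate; RT 20 min; Ex320/Em430; ΔFRET vs ADEP 5.8 microM, DMSO, no enzyme.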
Rango complex inh: Rango-importin beta binding inhibition | Potency, µM (top dose mostly 92.2 µM), for inactives: at the highest dose inhibition of complex formation | 0.031% of 340,000 active | Rango CFP/YFP FRET sensor + importin beta, 45 min | Q14974 | AID 540263;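 also: potency is read from the fitted curve at half-maximal effect; 0% = DMSO wells and 100% = buffer wells lacking importin beta; nearly all actives have a fitted effect of over 15% in size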
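FRET biosensor (snurportin 1 IBB flanked by EYFP and cerulean), 50 nM, with compound 5 min, then 0.125 microM importin beta in PBS, 1 mM DTT, 0.02% Tween-20, 0.1% BSA. CFP/YFP ratio read after 45 min at room temperature; pre-read flags interference.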
CBFb-RUNX1 inh: inhibitors of human CBF-beta and RUNX1 interaction | Q01196+Q13951 | AlphaScreen CBFb-His/RUNX1-biotin binding, biochemical | Potency, µM (doses to about 59.8 µM), inactives show at the highest dose activity, negative = inhibition, usual class: inhibitors | 230,000 tested, under 10 active | AID 1477; active = well fitted curve in the direction sought with a large enough effect; inconclusive = small, poorly fitted or top-dose-only effect, or effect the other way, or another doubt; inactive = no such curve, though single readings can be large or run the other way; also: % of control where 0% means no effect
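CBF-beta (His) and RUNX1 (biotin), 30 nM each; 20 min preassociation; + compound, 15 min; + beads 50 ng each (Ni, streptavidin), 90 min; RT; AlphaScreen read.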
MBNL1-CUG inh: blocks human MBNL1 binding to CUG repeat RNA. TR-FRET MBNL1-His/biotin-(CUG)12 binding, 665/545 ratio. Potency, µM (series often up to 57.5 µM), inactives show at the top dose activity change, negative = inhibition, most hits filed as inhibitors. 0.036% of 280,000 active; active = well fitted inhibition curve with a large enough effect in the signal ratio, with a control signal flat, not every such curve was filed as active; inconclusive = small, poorly fitted or top-dose-only effect, or effect the other way, or a change in a side signal; inactive = no such curve, though single readings can be large or run the other way; the % refers to the signal ratio; also: potency is read from the fitted curve at half-maximal effect; % is scaled to controls: 0 for no effect and ±100 for the full control effect
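Compounds (final 92 nM to 58 uM) are added to His-tagged MBNL1 and biotin-(CUG)12, then terbium anti-His antibody and streptavidin-XL665 (5 nM final). After 60 min at room temperature, the 665/545 nm ratio is read.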
Rango release inh: inhibitors of RanGTP-induced Rango-importin beta complex dissociation; 0.071% of 340,000 active; Biochemical FRET Rango-importin beta, RanGTP-induced dissociation; Potency, µM (series often up to 46.1 µM), without a hit: at the highest dose activity change, negative = inhibition; O95149+P62826; also: potency is read from the fitted curve at half-maximal effect; % of control where 0% means no effect; nearly all actives have a fitted effect of over 45% in size
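Rango/importin beta premix (0.1/0.25 uM final), PBS + 1 mM DTT + 0.02% Tween-20 + 0.1% BSA; cpd 5 min RT; FRET pre-read; + RanGTP-RCC1 (0.6 uM Ran, 2 mM GTP, 0.2 uM RCC1); 45 min RT; FRET post-read, ex 430, em 486/530 nm.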
An asterisk follows results filed as active; ? = inconclusive; · = no result shown; [ ] = remark or other dose. Unless noted, calls follow the shape of the full dose curve.

SMILES | ClpP mod | Rango complex inh | CBFb-RUNX1 inh | MBNL1-CUG inh | Rango release inh
O=S(=O)(Nc1cccc(-c2cn3cccnc3n2)c1)c1ccc(-c2ccccc2)cc1 | 28µM* | 2% | -7% | -2% | -7%
CCCCOc1cccc(C(=O)NNC(=S)NC2CCCCC2)c1 | 25µM* | 1% | -1% | -9% | -7%
CCOC(=O)NC(=O)COC(=O)c1ccc(Sc2ncn[nH]2)c([N+](=O)[O-])c1 | 16µM* | -2% | 5% | ? | -4%
Cc1nc2c(C(=O)NCCc3ccc(Cl)cc3)cnn2c(C)c1Cc1c(F)cccc1Cl | -1% | · | · | · | ·
COc1ccc(/C=N/NC(=O)c2ccccc2)cc1CN1CCN(c2ccc(F)cc2)CC1 | -3% | 8% | -3% | -3% | 2%
COc1cc2cc(CN(CCN3CCOCC3)C(=O)Nc3ccc(F)cc3)c(=O)[nH]c2cc1OC | 4% | ? | 9% | -2% | -11%
COc1ccc(C2=NS(=O)(=O)N(C)C(C(=O)Nc3ccc(OC(F)(F)F)cc3)=C2)cc1 | -4% | · | · | · | ·
Cc1cc(NCCCN2CCOCC2)n2c(nc3ccccc32)c1C#N | -2% | ? | 5% | 9% | ?
CCOc1ccc(S(=O)(=O)N2CCCCC2)cc1NC(=O)C1CCC1 | 14µM* | 2% | · | · | 7%
CCOC(=O)c1c(NC(=O)c2ccco2)n(C2CCCCC2)c2nc3ccccc3nc12 | 28µM* | ? | 1% | 21% | ?
CC1=C(C(N)=O)C(c2cccc(Br)c2)n2nc(SCc3ccccc3Cl)nc2N1 (stereo unspecified) | -10% | · | · | · | ·
O=C(NCC(c1ccco1)S(=O)(=O)c1cccs1)c1c(F)cccc1F (stereo unspecified) | -2% | · | · | · | ·
N#Cc1c(N)nc2c3c(sc(=N)c2c1N)NC(=O)CC3c1ccccc1 (stereo unspecified) | -17% | ? | -14% | ? | ?
Cc1ccc(C)c(CSc2nc3ccncc3n2CC(=O)Nc2ccc(N(C)C)cc2)c1 | 4% | · | · | · | ·
CN(CC(=O)NCCCN1CCOCC1)S(=O)(=O)c1ccc(Cl)cc1 | 20µM* | -2% | · | · | -9%
O=C(Oc1ccc2ccc(=O)oc2c1)c1ccco1 | 3% | ? | · | 33% | 16µM*
CC(C)c1nc2oc3c(NCc4cccnc4)ncnc3c2c2c1CCC2 | 14µM* | 3% | -3% | -4% | -14%
COc1ccc2c(c1)c(=O)oc1cc(OCC(=O)N3CCCC(C)C3)ccc12 (stereo unspecified) | ? | -4% | -12% | 5% | 1%
CCOC(=O)c1cnc2c(C(F)(F)F)cccc2c1N1CCN(C)CC1 | · | 9% | · | 8% | 4%
Cc1nc(NCc2ccco2)c2oc3ccccc3c2n1 | 14µM* | -2% | 5% | -1% | -9%
CC(C)(C)NC(=O)CN(C(=O)c1ccc(CN2CCOCC2)o1)c1ccc2c(c1)OCCO2 | 13µM* | 0% | -3% | 8% | -8%
CN(C)c1oc(-c2ccc(COc3ccccc3)o2)nc1C#N | 32µM* | · | · | · | ·
C=C(Cl)COc1cc(C)cc2oc(=O)cc(CC)c12 | 32µM* | -1% | 0% | -3% | 2%
CCN(CC)C(=O)Sc1cccc2cccnc12 | 28µM* | 1% | 3% | 3% | -3%
COc1ccc2[nH]c3c(NCCN(C(C)C)C(C)C)ncnc3c2c1 | 18µM* | -4% | 8% | -4% | -7%
SMILES | ClpP mod | Rango complex inh | CBFb-RUNX1 inh | MBNL1-CUG inh | Rango release inh
Cc1cc(-c2ccccc2)nc2[n+]1CCN2C | 28µM* | 1% | -2% | 5% | ?
FC(F)(F)c1cccc(CNc2ncccc2-c2nc3cc(Cl)ccc3o2)c1 | 32µM* | ? | -2% | -1% | 13%
O=C(CS(=O)(=O)c1cccc2nsnc12)Nc1ccc(F)cc1 | -1% | · | · | · | ·
CCOc1ccc(CN2CCN(c3cc(C)nc4c5c(C)cc(C)nc5nn34)CC2)cc1 | · | · | 12% | ? | ·
COc1ccc(-c2nc(SCC(=O)NCc3ccco3)c(-c3ccccc3)[nH]2)cc1OC | ? | 0% | -4% | -12% | 14%
COc1ccccc1-c1ccc(/C=C2/C=C(C)OC2=O)o1 | 32µM* | ? | -19% | 33% | ?
Cc1cc(OCC(=O)Nc2ccc(C(=O)OC3CCCCC3)cc2)ccc1Cl | 0% | · | · | · | ·
CCOc1ccccc1NC(=O)c1c(C)cc(C)nc1SCC(=O)c1cccc(OC)c1 | -1% | · | · | · | ·
